Assay outcomes as filed in PubChem BioAssay.
GLP-1R inv ag: acts as inverse agonist at human GLP-1 receptor; 1.6% of 410,000 active; Potency, µM (top dose mostly 38.3 µM), for the others: at the top dose activity change, negative = inhibition, hits mostly inhibitors; HEK293 GLP-1R CRE-luciferase, luminescence, 24 h; GLP-1R form is constitutively active; P43220; note: potency is the fitted concentration of half-maximal effect; % is set by controls: 0 for no effect and ±100 for the full control effect; nearly all actives have a fitted effect of over 55% in size
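Constitutively active GLP-1R drives a cAMP-responsive luciferase in stably transfected HEK293 cells; test compounds are added after overnight (12 h) attachment and left 24 hr, and signal loss in luminescence marks inhibition.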
HEK293 tox: cytotoxic in the GLP-1 receptor inverse agonist counter-screen | HEK293 cAMP-luciferase reporter cells, luminescence, 24 h | 0.13% of 410,000 active | Potency, µM (series often up to 38.3 µM), for inactives: at the top dose activity change, negative = inhibition, actives largely listed as inhibitors | AID 624418;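 note: loss of luciferase light is scored as toxicity; potency is the fitted concentration of half-maximal effect; % is set by controls: 0 for no effect and ±100 for the full control effect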
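Quantitative HTS format, 1536 wells, 200 cells/uL seeded. Compounds: 23 nL, 24 h, 37 °C. Detection: luciferase reagent, luminescence at 12 min RT; decreased signal taken as cytotoxic.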
DRD3 agonist: agonists of human D3 dopamine receptor. P35462. D3R DiscoveRx beta-arrestin cells, luminescence, 90 min. max activation, %. 0.58% of 410,000 active. AID 652048; in the data active = max activation above about 30%; note: 0% is about no effect
Target sequence (P35462 whole entry, looked up): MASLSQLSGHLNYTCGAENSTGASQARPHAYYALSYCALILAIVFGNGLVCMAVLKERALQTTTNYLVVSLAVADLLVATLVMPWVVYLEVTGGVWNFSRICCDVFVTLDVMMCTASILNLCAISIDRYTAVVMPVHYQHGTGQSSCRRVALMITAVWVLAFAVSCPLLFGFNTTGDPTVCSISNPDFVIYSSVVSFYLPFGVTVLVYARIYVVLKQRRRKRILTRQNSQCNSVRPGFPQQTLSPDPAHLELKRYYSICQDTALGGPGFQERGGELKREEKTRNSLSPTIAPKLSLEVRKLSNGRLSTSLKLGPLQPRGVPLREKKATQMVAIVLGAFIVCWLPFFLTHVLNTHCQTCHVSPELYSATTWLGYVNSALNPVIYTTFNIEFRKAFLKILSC
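Agonist mode: compounds and dopamine controls were applied to plated cells for 90 min at 37 degrees C after an overnight attachment at 1500 cells/well. Luminescent read-out followed 30 - 60 minutes at room temperature with DiscoveRx detection reagent.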
GLP1R ag: agonists of human GLP-1 receptor | HEK293 GLP-1R CRE-luciferase, luminescence, 4-6 h; cells express a hypersensitive GLP-1R form | Potency, µM (series often up to 45.6 µM), for inactives: at the highest dose activation, hits mostly activators | 0.007% of 380,000 active | AID 624172; note: potency is the fitted concentration of half-maximal effect; % of control where 0% means no effect
D3 antag: antagonists of human D3 dopamine receptor | D3R cells, DiscoveRx beta-arrestin luminescence, antagonist mode; active compounds read low | 2.5% of 360,000 active | max response, negative = inhibition, % | AID 652054; in the data active = max response below about -50%; inconclusive = no clear call, values can overlap the other calls; note: % is set by controls: 0 for no effect and ±100 for the full control effect
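Cells plated overnight at 1500 cells/well, then exposed to library compounds with dopamine controls for 90 minutes at 37 degrees C. DiscoveRx reagent added for 30–60 minutes at room temperature; luminescence read, quantitative HTS format.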
ClpP mod: qHTS Assay for Activators of ClpP; ATP-dependent Clp protease proteolytic subunit (Bacillus subtilis (strain 168)), P80244; purified B. subtilis ClpP, FRET peptide cleavage, 20 min; Potency, µM (doses to about 57.5 µM), for inactives: at the top dose activity change, negative = active; 1.9% of 340,000 active; AID 651965, 2013; active = well fitted falling curve with a large enough effect; inconclusive = small, poorly fitted or top-dose-only effect; inactive = no such curve, though single readings can be large or run the other way; note: potency is the fitted concentration of half-maximal effect; the source files actives as falling curves though it sought activators and does not explain the sign; nearly all actives have a fitted effect of over 65% in size
Target sequence (P80244 whole entry, looked up): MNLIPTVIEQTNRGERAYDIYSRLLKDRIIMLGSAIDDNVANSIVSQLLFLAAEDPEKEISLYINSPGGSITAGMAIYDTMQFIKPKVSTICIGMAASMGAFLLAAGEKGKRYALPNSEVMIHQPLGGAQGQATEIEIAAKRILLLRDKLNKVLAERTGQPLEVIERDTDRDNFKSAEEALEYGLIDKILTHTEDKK
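ClpP 10 microg/mL final, pH 8 Tris/KCl buffer with BSA, glycerol, Tween-20; compound pinned in; FRET-FV substrate; RT 20 min; Ex320/Em430; ΔFRET vs ADEP 5.8 microM, DMSO, no enzyme.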
Numbers without * were called inactive; ? = inconclusive; . = not tested or not shown; ! = repeats disagree. An excerpt weighted towards active compounds, which were near 5.7% of everything screened. Unless noted, calls come from the whole dose curve; as a rule, active = well fitted curve in the direction sought with a large enough effect; inconclusive = small, poorly fitted or top-dose-only effect, or another doubt; inactive = no such curve, though single readings can be large; an effect the other way counts as inactive or inconclusive.

SMILES	GLP-1R inv ag	HEK293 tox	DRD3 agonist	GLP1R ag	D3 antag	ClpP mod
O=C(CCl)Nc1cccc(-c2cnc3ccccc3n2)c1	8.9µM*	?	2	0%	-7	-21%
Clc1ccc(CN2CC[C@H]3C=CCc4cccc(c43)C2)cc1	14%	12%	-13	-2%	-84*	-1%
NC(CSC1(c2ccc(Cl)cc2)c2ccccc2-c2ccccc21)C(=O)O (stereo not given)	7.9µM*	-8%	0	-4%	-10	-2%
CCOC(=O)C(=CNc1ccc(O)c(C(=O)OC)c1)C(=O)OCC	108%	13%	57*	4%	159	-7%
CSCCC(NC(=O)C1CCC(C)CC1)C(=O)N1CCN(c2ccccn2)CC1 (stereo not given)	7%	2%	-5	0%	-19	?
COC(=O)c1cc(=O)nc2sc(-c3cccs3)nn12	-5%	5%	6	-16%	-14	318%
CCN1CCc2c(sc(NC(=O)c3ccc(S(=O)(=O)N4CCCC(C)C4)cc3)c2C(=O)OC)C1 (stereo not given)	?	-1%	-16	22%	.	139%
Cc1cccc(NC(=O)c2oc3ccc(S(=O)(=O)N4CCOCC4)cc3c2C)c1C	?	?	41*	-13%	51	56%
O=[N+]([O-])c1ccccc1/C=N/N1CCN(Cc2ccccc2)CC1	?	9%	-17	-8%	-67*	0%
CCc1nc2ccc(C(=O)NCCCN3CCN(c4ccc(F)cc4)CC3)cc2nc1CC	-86%	-25%	-39	5%	?	-2%
CNC(=O)c1ccc2nc(-c3cccc(C)c3)c(-c3cccc(C)c3)nc2c1	.	.	.	.	.	4%
Cc1nc([N+](=O)[O-])cn1CC(=O)c1ccc2c(c1)OCCO2	.	.	.	.	.	0%
C=C(C)Cn1c2ccc(NC(=O)NCc3ccccc3)cc2c(=O)n1C	2%	3%	-4	14%	2	5%
Cc1cc(NC(=O)c2ccccc2Cl)n(C(C)(C)C)n1	0%	-6%	-28	3%	?	16µM*
O=C(CN1CCN(c2ccccn2)CC1)Nc1ccc(F)c(F)c1	-16%	0%	22	15%	18	.
CC1=C(SCc2ccccc2)C(=O)c2ccccc2C1=O	?	-8%	-15	-2%	-89*	.
O=C(Cc1ccccc1)Nc1ccccc1Sc1ccccc1	11µM*	31%	1	3%	7	2%
O=C(c1cccc(S(=O)(=O)Nc2ccccc2Cl)c1)N1CCC1	10%	-6%	-4	-20%	-59*	-3%
CCCCCCSc1ccc(-c2nc3ccccn3c2NCCCC)cc1	?	-19%	82*	11%	82	5%
O=C(CSc1nnc(CNC(=O)c2ccccc2)o1)NCc1ccccc1Cl	4%	17%	4	-4%	12	32µM*
OCCCNc1ncnc2sc3c(c12)CCN(Cc1ccccc1)C3	6%	21%	-3	-8%	-8	4%
Cc1cc(C)c2sc(N(CCN(C)C)C(=O)c3ccc4ccccc4c3)nc2c1	?	8%	-13	-9%	?	-4%
Cc1ccc(C(=O)COC(=O)c2ccncc2)cc1[N+](=O)[O-]	11%	-5%	-6	-1%	-92*	1%
N#Cc1c(NC(=O)CSc2nc(-c3ccccc3)cc(C(F)(F)F)n2)sc2c1CCC2	4%	-10%	-3	-4%	23	25µM*
O=C1Nc2c(Cl)cccc2C1=O	12%	-5%	-10	-2%	?	167%
SMILES	GLP-1R inv ag	HEK293 tox	DRD3 agonist	GLP1R ag	D3 antag	ClpP mod
CCCCN1C(=O)C(CC(=O)NC2CCCC2)CC(C(=O)N2CCCCCC2)=C1C (stereo not given)	.	.	.	.	.	5%
CC1=C(C(N)=O)C(c2ccc(C)cc2)n2nc(SCc3ccccc3)nc2N1 (stereo not given)	0%	-6%	2	0%	.	-15%
COc1ccccc1CCNc1ncnc2nc[nH]c12	.	.	.	.	.	-1%
CCCCC(=O)NC(c1ccccc1)c1ccc2cccnc2c1O (stereo not given)	?	?	3	3%	-12	.
CCCCN1C=C(C(=O)OC)C(c2ccccc2C(F)(F)F)C(C(=O)OC)=C1	-19%	30%	-1	-4%	-3	32µM*
CC(C)c1cc(C(=O)Nc2cccc(C(F)(F)F)c2)no1	-8%	24%	-4	17%	-53*	0%
Cc1cc(F)ccc1-c1cc(C(=O)NC2CCCCC2)[nH]n1	?	-5%	-22	-6%	-83*	2%
CC(=O)N1Cc2cc(C(=O)NCC(F)(F)F)nc(-c3cccc(-c4cccnc4)c3)c2[C@H]1CCO	-9%	-6%	-12	0%	?	-1%
CC(C)Cc1nc2oc3c(NCc4cccnc4)ncnc3c2c2c1CCC2	51%	6%	5	3%	23	18µM*
Cc1ccsc1CNC(=O)C1(C)CCCN1CC(C)C (stereo not given)	?	1%	0	4%	18	-1%
CCC(C)NC(=O)CCCCCn1c(=O)[nH]c2cc(OC)c(OC)cc2c1=O (stereo not given)	0%	1%	0	0%	0	28µM*
CCN1CCN(CCC(=O)Nc2cc(OC)cc(OC)c2)CC1	8%	0%	-1	-29%	14	28µM*
CCOC(=O)c1ccccc1NC(=O)C(=O)Nc1ccc2nc3n(c(=O)c2c1)CCCCC3	3%	-9%	-5	.	.	2%
Cc1ccc(NC(=O)Cn2c(=O)n(CCCS(=O)(=O)C3CCCCC3)c(=O)c3ccccc32)cc1F	-14%	-5%	2	0%	.	-4%
COc1ccc(CN2CCN(CCCc3ccccc3)C(CCO)C2)c(O)c1 (stereo not given)	-15%	-10%	-12	-5%	1	.
Cc1ccc(CCNc2nc3c(S(=O)(=O)c4ccc(C)cc4)nnn3c3ccsc23)cc1	16%	4%	-26	.	.	-7%
CC(C)(C)C1=NN(C(=O)c2ccccc2)C(O)(C(C)(C)C)C1 (stereo not given)	?	-7%	13	6%	11	-5%
CCOCCCN(C)C1CCN(C(=O)c2oc3ccccc3c2NC(=O)Cc2ccc(F)cc2)CC1	?	-21%	-18	-2%	-71*	-8%
